Assay [1] has as its target Cytochrome P450 1A2 (Homo sapiens) (UniProt P05177). Put plainly: p450-cyp1a2 (AID 410; calls by dose curve; note: potency is the fitted concentration of half-maximal effect). In short, it runs like this:
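20nM CYP1A2, 100uM Luciferin-ME (=Km), 100mM KPO4; cpd 10 min RT; +NADPH regen, 60 min RT; stop/detect 20 min; luminescence. Normalized to furafylline 57 uM = full inhibition.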

Another assay has as its system 3D7. Kind of assay: qHTS profiling for inhibitors of Plasmodium falciparum proliferation (AID 504749). Note: nearly all actives have a fitted effect of over 60% in size. To be noted: P. falciparum in erythrocytes, SYBR Green DNA, 72 h; series mostly up to 12.8 µM. In short, it runs like this: (§1)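 Fluorescence of SYBR Green-bound parasite DNA, read at 485/535 nm, served as the growth measure. Infected erythrocytes were cultured with compound 72 h; artemisinin (0.29 uM) and DMSO wells defined the normalization range.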
Background: In qHTS, concentration-response curves come from the screen itself.

The next assay deals with AA1029. The description is as above. To be noted: P. falciparum in erythrocytes, SYBR Green DNA, 72 h; series mostly up to 12.8 µM. The method in brief: as §1
For the next assay, the system named is ATS189. Described as above. To be noted: P. falciparum in erythrocytes, SYBR Green DNA, 72 h; series mostly up to 12.8 µM. The method in brief:
as §1

For the next assay, the system named is CP185. Described as above. To be noted: P. falciparum in erythrocytes, SYBR Green DNA, 72 h; series mostly up to 12.8 µM. The method in brief: as §1
A further assay concerns CP192. The assay is described as above. The settings on record: P. falciparum in erythrocytes, SYBR Green DNA, 72 h; series mostly up to 12.8 µM. In short, it runs like this:
as §1

The next assay deals with CP201. The description is as above. To be noted: P. falciparum in erythrocytes, SYBR Green DNA, 72 h; series mostly up to 12.8 µM. The method in brief: as §1
In a further assay the test system is CP238. Described as above. The settings on record: P. falciparum in erythrocytes, SYBR Green DNA, 72 h; series mostly up to 12.8 µM. The method in brief:
as §1

A further assay has as its system CP250. Described as above. To be noted: P. falciparum in erythrocytes, SYBR Green DNA, 72 h; series mostly up to 12.8 µM. The method in brief: as §1
The test system of another assay is CP262. The description is as above. The settings on record: P. falciparum in erythrocytes, SYBR Green DNA, 72 h; series mostly up to 12.8 µM. The method in brief: as §1
The test system of another assay is CP265. Described as above. To be noted: P. falciparum in erythrocytes, SYBR Green DNA, 72 h; series mostly up to 12.8 µM. In short, it runs like this: as §1
In a further assay the test system is CP268. Described as above. The settings on record: P. falciparum in erythrocytes, SYBR Green DNA, 72 h; series mostly up to 12.8 µM. In short, it runs like this:
as §1

A further assay has as its system CP291. Described as above. To be noted: P. falciparum in erythrocytes, SYBR Green DNA, 72 h; series mostly up to 12.8 µM. In short, it runs like this:
as §1

In the next assay the test system is CP315. Described as above. To be noted: P. falciparum in erythrocytes, SYBR Green DNA, 72 h; series mostly up to 12.8 µM. In short, it runs like this:
as §1

In the next assay the test system is DIV30. Described as above. The settings on record: P. falciparum in erythrocytes, SYBR Green DNA, 72 h; series mostly up to 12.8 µM. The method in brief: as §1
The next assay deals with JCK. The description is as above. The settings on record: P. falciparum in erythrocytes, SYBR Green DNA, 72 h; series mostly up to 12.8 µM. The method in brief:
as §1

The subject of another assay is PAD. The assay is described as above. The settings on record: P. falciparum in erythrocytes, SYBR Green DNA, 72 h; series mostly up to 12.8 µM. In short, it runs like this: as §1
The subject of the next assay is PC26. The assay is described as above. To be noted: P. falciparum in erythrocytes, SYBR Green DNA, 72 h; series mostly up to 12.8 µM. In short, it runs like this: as §1
Another assay has as its system SC27B. Described as above. The settings on record: P. falciparum in erythrocytes, SYBR Green DNA, 72 h; series mostly up to 12.8 µM. In short, it runs like this:
as §1

A further assay relates to TAB109. The description is as above. To be noted: P. falciparum in erythrocytes, SYBR Green DNA, 72 h; series mostly up to 12.8 µM. In short, it runs like this: as §1

Results filed as inconclusive are left out. Active and inactive are the calls of the source. Unless noted, calls come from the whole dose curve; as a rule, active = well fitted inhibition curve with a large enough effect; inconclusive = small, poorly fitted or top-dose-only effect; inactive = flat fitted curve, though single readings scatter.

Chain of Cytochrome P450 1A2 (Homo sapiens) (P05177 whole entry, looked up): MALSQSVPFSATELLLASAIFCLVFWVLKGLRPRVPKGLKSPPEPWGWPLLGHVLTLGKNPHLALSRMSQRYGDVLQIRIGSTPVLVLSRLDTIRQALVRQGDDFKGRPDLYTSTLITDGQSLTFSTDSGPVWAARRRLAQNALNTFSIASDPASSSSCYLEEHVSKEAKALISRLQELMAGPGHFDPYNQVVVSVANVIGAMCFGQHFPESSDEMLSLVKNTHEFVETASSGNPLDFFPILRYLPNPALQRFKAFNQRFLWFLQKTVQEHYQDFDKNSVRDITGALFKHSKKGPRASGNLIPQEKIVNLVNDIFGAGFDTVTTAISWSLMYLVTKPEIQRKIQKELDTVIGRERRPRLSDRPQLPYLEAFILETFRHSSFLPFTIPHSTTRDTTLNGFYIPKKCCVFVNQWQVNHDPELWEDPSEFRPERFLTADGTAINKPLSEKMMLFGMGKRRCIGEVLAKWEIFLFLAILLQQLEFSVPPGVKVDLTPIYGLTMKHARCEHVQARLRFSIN

`CS(=O)(=O)Nc1cccc(-c2nc(Nc3ccc(F)cc3)c3ccccc3n2)c1`: in assay [1], the Potency is 0.794 µM (active).
For `CC1=C(C(=O)O)N2C(=O)[C@@H](NC(=O)[C@@H](N)c3ccc(O)cc3)[C@@H]2SC1`, the Potency entry in the assay on 3D7, in the assay on AA1029, in the assay with ATS189, with CP185, in the assay with CP192 and with CP201 was “inactive” each time. Further, the Potency entry in the assay on CP238, with CP250, in the assay with CP262, in the assay with CP265, with CP268 and with CP291 was “inactive” each time. Also, the Potency result in the assay with CP315, in the assay with DIV30, in the assay on JCK, in the assay on PAD, in the assay with PC26 and in the assay with SC27B was “inactive” in each case. In the assay on TAB109, the Potency result is “inactive”.
With `CN1CCO[C@H](c2ccccc2)c2ccccc2C1`, the Potency entry in the assay with 3D7, with CP192, in the assay with CP201, in the assay with CP250, with CP262 and with CP291 was “inactive” throughout. The Potency entry in the assay with CP315, with JCK, in the assay with PAD, in the assay on PC26 and in the assay on SC27B was “inactive” in each case.
For `COc1cc2nc(N3CCN(C(=O)[C@@H]4COc5ccccc5O4)CC3)nc(N)c2cc1OC`, the Potency entry (in assay [1]; in the assay on ATS189; with CP201; with CP238; with CP250; in the assay with CP265) was “inactive” throughout. Moreover, the Potency result in the assay on CP268, in the assay with CP315, in the assay on JCK and with SC27B was “inactive” throughout.
Turning to `COc1cccc(-c2nc(NCCc3c[nH]c4ccc(OC)cc34)c3ccccc3n2)c1`, the Potency in assay [1] was 1.58 µM (active).
Still for that read-out and setting: the same measure for `COc1cc2ccc(=O)oc2c(O)c1O`: 12.6 µM (active); for `Cc1ccnc(N)c1`: “inactive”.
In the case of `CC1(C)S[C@@H]2[C@H](NC(=O)[C@@H](N)c3ccccc3)C(=O)N2[C@H]1C(=O)O[C@H]1OC(=O)c2ccccc21`, the Potency result (in [1]; with 3D7; in the assay on AA1029; in the assay on ATS189; with CP185; in the assay on CP192) was “inactive” in each case. For the same molecule, the Potency entry with CP201, with CP238, in the assay on CP250, in the assay on CP262, in the assay on CP265 and in the assay with CP268 was “inactive” each time. Further, the Potency result in the assay on CP291, with CP315, in the assay on DIV30, in the assay with JCK, with PAD and in the assay on PC26 was “inactive” each time. Also, the Potency entry in the assay on SC27B and in the assay on TAB109 was “inactive” each time.
On to `CN1[C@H](CC(=O)c2ccccc2)CCC[C@H]1C[C@@H](O)c1ccccc1`, for which the Potency in assay [1] was 31.6 µM (active).
Still for that read-out and setting: the same measure for `CC[C@H](C(=O)[C@H](C)[C@H](O)[C@H](C)CCc1ccc(C)c(O)c1C(=O)O)[C@H]1O[C@](CC)([C@@H]2CC[C@@](O)(CC)[C@H](C)O2)C[C@H]1C`: “inactive”; for `NCCC(=O)N[C@@H](Cc1cnc[nH]1)C(=O)O`: “inactive”.
As for `O=C(c1cc(C(F)(F)F)cc(C(F)(F)F)c1)N1CCC[C@@]2(CCN(c3ccccn3)C2)C1`, the Potency in assay [1] is 25.1 µM (active).
On the same count and under the same terms, the same measure for `O=c1cc(-c2cccc(O)c2)oc2cc(O)ccc12`: 5.01 µM (active).
For the molecule `COc1ccc2c(c1)N(C[C@@H](C)CN(C)C)c1ccccc1S2`, the Potency entry in the assay with 3D7, in the assay on AA1029, in the assay on ATS189, with CP185, in the assay with CP192 and with CP201 was “inactive” in each case. For the same molecule, the Potency entry in the assay on CP238, with CP250, with CP262, in the assay on CP265, with CP268 and with CP291 was “inactive” each time. For the same molecule, the Potency entry with CP315, in the assay on JCK, with PAD, in the assay on SC27B and in the assay with TAB109 was “inactive” each time.
Take `CO[C@@H]1CC[C@@]2(C)[C@@H](CC[C@@]3(C)[C@H]2CC=C2[C@H]4CC(C)(C)[C@H](O)[C@@H](OC(C)=O)[C@]4(CO)[C@H](O)C[C@]23C)[C@@]1(C)CO` (tested in a mixture with another compound): in assay [1], the Potency entry was “inactive”.
Take `CCC(C)(C)C(=O)O[C@@H]1C[C@H](C)C=C2C=C[C@H](C)[C@@H](CC[C@H]3C[C@@H](O)CC(=O)O3)[C@H]21`: the Potency result with 3D7, in the assay on AA1029, in the assay with ATS189, in the assay with CP185, in the assay with CP192 and with CP201 was “inactive” each time. Also, the Potency entry with CP238, in the assay on CP250, in the assay with CP262, with CP265, in the assay on CP268 and with CP291 was “inactive” throughout. The Potency entry with CP315, with DIV30, in the assay with JCK, in the assay on PC26, in the assay on SC27B and with TAB109 was “inactive” each time.

The record behind these values is PubChem BioAssay (NCATS).
